This is a sample that favours compounds with a hit; in the whole collection about 22% have one here.
LmPK inh: LmPK (Leishmania mexicana) enzyme inhibition. Q27686. purified LmPK, Kinase-Glo ATP luminescence, 1 h. Potency, µM (highest dose often 57.5 µM), for inactives: top-dose activity change, negative = inhibition, hits mostly inhibitors. hit rate 0.37% among 290,000. AID 1721; note: potency is the fitted concentration of half-maximal effect; % is set by controls: 0 for no effect and ±100 for the full control effect
Target sequence (Q27686 whole entry, looked up): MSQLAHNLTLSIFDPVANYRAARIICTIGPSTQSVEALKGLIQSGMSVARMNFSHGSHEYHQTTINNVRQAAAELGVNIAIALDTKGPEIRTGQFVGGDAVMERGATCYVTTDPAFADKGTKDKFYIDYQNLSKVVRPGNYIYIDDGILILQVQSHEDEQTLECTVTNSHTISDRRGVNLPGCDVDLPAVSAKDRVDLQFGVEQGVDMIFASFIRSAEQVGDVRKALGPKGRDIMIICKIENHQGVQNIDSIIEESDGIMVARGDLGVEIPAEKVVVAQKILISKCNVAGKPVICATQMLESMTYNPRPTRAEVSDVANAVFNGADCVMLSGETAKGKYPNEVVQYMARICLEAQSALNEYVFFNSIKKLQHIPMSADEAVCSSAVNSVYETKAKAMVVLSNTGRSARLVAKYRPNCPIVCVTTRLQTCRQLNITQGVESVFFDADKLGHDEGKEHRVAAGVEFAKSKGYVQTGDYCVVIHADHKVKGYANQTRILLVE
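ATP generated from ADP (0.1 mM) and PEP (0.5 mM) by 0.1 nM LmPK over 1 h at room temperature (pH 7.2 imidazole buffer) was detected by coupled luciferase luminescence. Values were normalized to uninhibited and no-enzyme wells.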
Pf growth 48h: P. falciparum growth inhibition at 48 hours (one generation); hit rate 5.9% among 310,000; Potency, µM (series often up to 28.7 µM), for inactives: at the top dose activity change, negative = inhibition, usual class: inhibitors; AID 504832; P. falciparum luciferase growth in erythrocytes, 48 h; note: potency is the fitted concentration of half-maximal effect; % is set by controls: 0 for no effect and ±100 for the full control effect
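Erythrocytes infected with P. falciparum carrying an integrated firefly luciferase reporter (2% hematocrit, 0.1% parasitemia final) were exposed to compounds in RPMI 1640 with 0.5% Albumax at 37 C, 5% CO2. Growth inhibition was scored as reduced luminescence.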
Cycloheximide cs: counter-screen for Shiga toxin inhibitors: cycloheximide protein synthesis inhibition. AID 2314. cell reporter, cycloheximide protein synthesis inhibition counterscreen. hit rate 12% among 300,000. max response, %; in the data active = max response mostly above about 13%, no sharp cut-off; inactive = mostly below about 14%; note: read at 38.3 µM for the half of the compounds with a filed dose; 0% is about no effect
Pf growth 96h: P. falciparum growth inhibition at 96 hour, primary screen for plastid delayed-death inhibitors | P. falciparum luciferase reporter growth, 96 h | Potency, µM (titrated, usually from 28.7 µM), for inactives: at the top dose activity change, negative = inhibition, hits mostly inhibitors | hit rate 6.9% among 320,000 | AID 504834; note: potency is the fitted concentration of half-maximal effect; % is set by controls: 0 for no effect and ±100 for the full control effect
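Plates of compound plus infected erythrocytes (2% hematocrit, 0.05% parasitemia final) incubate 96 hours, 37 C, 5% CO2. Detection reagent added; reduced luminescence from the parasites' luciferase reporter flags inhibition.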
Shiga inhibitor: Shiga toxin inhibition; Vero cells, Shiga toxin protein synthesis inhibition reporter; inhibition, % at 38.7 µM; hit rate 9.2% among 290,000; AID 2315; in the data active = inhibition mostly above about 28%, no sharp cut-off; inactive = mostly below about 43%; note: 0% is about no effect
Starred values were filed as active, the others as inactive; ? = inconclusive; . = no result shown; + = active, no number; ! = not confirmed by another sample. Unless noted, calls come from the whole dose curve; as a rule, active = well fitted inhibition curve with a large enough effect; inconclusive = small, poorly fitted or top-dose-only effect, or another doubt; inactive = no such curve, though single readings can be large or run the other way.

SMILES	LmPK inh	Pf growth 48h	Cycloheximide cs	Pf growth 96h	Shiga inhibitor
CC(C)(C)c1nnc(NC(=O)c2ccc(Cl)nc2)s1	9%	43%	3	-23%	-2
CCCCC(=O)Nc1ccnc(-c2cccnc2)n1	-4%	14%	-1	70%	-5
N#C/C(=C\c1cc(Cl)c(OCc2ccc(Cl)cc2)c(Cl)c1)C(N)=O	9%	12%	30*	92%	53*
Cc1ccc(O)c(N=Nc2nccs2)c1	.	?	.	-67%	.
COC(=O)CSc1nc(C(C)C)nc2ccccc12	5%	-1%	-1	-2%	-13
Cc1ccc(-c2cn(-c3ccccc3F)c(=S)[nH]2)cc1	-8%	?	42*	25%	68*
Cc1sc2ncnc(Sc3nnnn3-c3ccccc3)c2c1C	2%	4.7µM*	-6	35%	-13
COc1ccc(OC)c(C2N(c3ccc(Cl)cc3)C(=O)C3CCCN32)c1 (centres undefined)	1%	-2%	-6	9.3µM*	18
Cc1csc(NC(=O)CSc2nsc(SCC(=O)Nc3nc(C)cs3)c2C#N)n1	4%	245%	41*	-23%	117*
CN(C)S(=O)(=O)c1ccc(C(=O)NCc2ccccc2)cc1	-3%	36%	-4	10%	-1
COc1cc(C2C(C(=O)c3cc4ccccc4o3)=C(O)C(=O)N2CCN2CCOCC2)ccc1OCCC(C)C (centres undefined)	1%	-7%	-3	?	-4
CC(=O)N/C(=C\c1ccc(F)cc1)C(=O)N(C)C	-1%	-2%	-3	-3%	12
N/C(=N\OC(=O)c1ccco1)c1ccc(Cl)cc1	-26%	86%	62*	65%	84*
CC[C@H](C)[C@H](NC(=O)[C@H](Cc1ccc(O)cc1)NC(=O)[C@@H](NC(=O)[C@H](CCCN=C(N)N)NC(=O)[C@@H](N)CC(=O)O)C(C)C)C(=O)N[C@@H](Cc1cnc[nH]1)C(=O)N1CCC[C@H]1C(=O)N[C@@H](Cc1ccccc1)C(=O)N[C@@H](Cc1cnc[nH]1)C(=O)N[C@@H](CC(C)C)C(=O)O	.	.	2	.	-8
CCN(CC(=O)Nc1c(C(=O)OC)[nH]c2ccc(Cl)cc12)c1ccc2c(c1)OCO2	-5%	13µM*	-6	?	-15
CN1CC(=O)N2C(c3ccc(Cl)cc3)c3[nH]c4ccccc4c3C[C@H]2C1=O (some centres undefined)	-1%	8.3µM*	-6	13µM*	-17
COC(=O)[C@@H]1C[C@H]2CC[C@H](O)C[C@H]2N1Cc1ccc(-c2ccccc2)cc1	-4%	15%	-6	-4%	-2
COc1ccc(P2(=O)Nc3ccccc3N2)cc1	0%	43%	36*	-16%	41
CSc1ccccc1NC(=O)c1ccccc1C	1%	2%	9	0%	8
CN(C)S(=O)(=O)c1ccc(C(=O)NCc2nnc(SCC(=O)NCc3ccco3)o2)cc1	-3%	56%	-1	-15%	-5
O=C1C(=O)N(Cc2ccncc2)C(c2ccccc2F)/C1=C(\O)c1ccc2c(c1)OCCO2 (centres undefined)	-1%	?	8	1%	23
CC(NC(=O)Nc1ccccc1F)C(C)(C)C (centres undefined)	3%	-14%	11	-25%	12
COC(=O)COc1cccc(NC(=O)c2cccs2)c1	-2%	0%	8	.	8
COc1cc(C(=O)NC(=S)NC(C)C)cc(OC)c1OC	0%	-6%	-3	-13%	12
COc1ccc(-c2cc3cc(-c4cc(OC)c(OC)c(OC)c4)ccc3o2)cc1	.	21%	.	45%	.
SMILES	LmPK inh	Pf growth 48h	Cycloheximide cs	Pf growth 96h	Shiga inhibitor
COc1ccccc1NC(=O)CS(=O)(=O)c1cn(CC(=O)N2CCCC2)c2ccccc12	-2%	-15%	3	-16%	11
Oc1cccc(Nc2nc(N3CCOCC3)nc(N3CCOCC3)n2)c1	1%	12µM*	-4	?	-10
C=CCNc1nc(Cl)nc(NCc2ccco2)n1	-1%	?	-2	9.3µM*	-5
Cc1ccc(S(=O)(=O)N2CCCCC2)cc1NC(=O)Nc1ccc(Cl)cc1Cl	0%	7%	-1	15%	-15
O=C(/C=C/c1ccccc1F)c1cccc([N+](=O)[O-])c1	-5%	18%	21	23%	+
Cc1nc2nc(SCC(=O)O)nn2c(C)c1Cc1ccccc1Cl	1%	-7%	10	47%	9
CC(=O)c1sc(NC(=O)COc2ccc([N+](=O)[O-])cc2)nc1C	-3%	16%	3	15µM*	-1
CCCCCCn1c(O)c(C=NC2CCCCC2N)c(=O)[nH]c1=O (centres undefined)	4%	8%	0	6.6µM*	-6
O=C(CN1CCN(c2ccccc2O)CC1)Nc1ccc2c(c1)CCC2	-1%	?	-1	?	-10
COc1ccccc1OCc1ccc(C(=O)Nc2ccccc2F)cc1	-6%	105%	6.7*	2%	47*
S=C(N/N=C1\C2CN3CCN(C2)CC1(c1ccccc1)C3)Nc1ccccc1	-2%	?	1	0%	-4
CCO[C@H]1OC(C(=O)N2CCN(Cc3ccc4c(c3)OCO4)CC2)=C[C@@H](c2csc3ccccc23)[C@@H]1CCCO	9%	12µM*	1	?	4
O=C(Cc1n[nH]c(=O)c2ccccc12)Nc1cc(Cl)ccc1-n1cncn1	.	6%	.	22%	.
COc1ccc(NC(=O)C2CCC(CNc3c(N4CCCCC4)c(=O)c3=O)CC2)cc1OC (centres undefined)	9%	.	3	?	9
Nc1c(C(=O)c2ccccc2O)cnn1-c1ccc(S(=O)(=O)N2CCOCC2)cc1[N+](=O)[O-]	2%	0%	5	-18%	22
Cc1nn(C(=O)CCC(=O)NCCc2ccccc2)c2ccccc12	-2%	35%	10	?	-3
COc1ccc(N=Nc2ccc3ccccc3c2)c(O)c1	-10%	146%	50*	103%	.
O=C(c1ccccc1)N1N=C(c2ccccc2)CC1c1ccccc1 (centres undefined)	7%	.	-3	2.3µM*	13
COc1ccc(NC(=O)CCc2nc(-c3ccc(C)cc3)no2)c(OC)c1	1%	10%	-1	-4%	-14
Cn1c(=O)n(CC(=O)Nc2ccccc2)c2ccccc21	-2%	1%	-1	?	-6
FC(F)Oc1ccc(NC(=S)NCc2ccccc2)cc1	-2%	15%	11*	60%	37*
COC(=O)c1ccccc1NC(=O)c1ccc(COc2ccc(C)c(C)c2)o1	1%	?	1	106%	28
Cc1ccc([N+](=O)[O-])cc1N/C=C1\CCCCC1=O	1%	280%	58*	-1%	93*
Cc1ccc(NC(=O)CN(c2ccc(Cl)cc2)S(=O)(=O)c2cc([N+](=O)[O-])ccc2Cl)c(C)c1	3%	?	-2	?	8
CN(C)c1cccc(/C=C(\C#N)c2ccccc2)c1	-10%	237%	42*	193%	77*
CC1CN(c2ccc([N+](=O)[O-])cc2Cl)CCN1S(C)(=O)=O (centres undefined)	2%	3.3µM*	-3	61%	-2
Cc1nn(C)c(C(=O)N2CCOCC2)c1Cl	-5%	22%	1	?	-2

Source: PubChem
